Source: PubChem BioAssay (NCATS)
Records with an inconclusive call do not appear. Where a call stands in place of a potency, no number is given. Activity calls are given as the source filed them. Calls follow the shape of the dose curve; as a rule, active = well fitted curve in the direction sought with a large enough effect; inconclusive = small, poorly fitted or top-dose-only effect, or another doubt; inactive = no such curve, though single readings can be large; an effect the other way counts as inactive or inconclusive.

Molecular target: Glutaminase kidney isoform, mitochondrial (Homo sapiens) (UniProt O94925)
Assay: qHTS for Inhibitors of Glutaminase (GLS): LOPAC Validation (AID 624146); also: nearly all actives have a fitted effect of over 60% in size; also: potency is read from the fitted curve at half-maximal effect
Conditions: glutaminase enzyme activity inhibition; series mostly up to 46.1 µM
How it was run: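 hKGA in 45 mM KH2PO4 (pH 8.2), 0.02% Tween-20 with compound, then 1mM L-Glutamine (stock as added) plus glutamate oxidase/HRP/Amplex red coupling mix. Fluorescence read initially and after 30 min at RT; signal change reflects glutamate formation.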

Chain of Glutaminase kidney isoform, mitochondrial (Homo sapiens) (O94925 whole entry, looked up, canonical isoform): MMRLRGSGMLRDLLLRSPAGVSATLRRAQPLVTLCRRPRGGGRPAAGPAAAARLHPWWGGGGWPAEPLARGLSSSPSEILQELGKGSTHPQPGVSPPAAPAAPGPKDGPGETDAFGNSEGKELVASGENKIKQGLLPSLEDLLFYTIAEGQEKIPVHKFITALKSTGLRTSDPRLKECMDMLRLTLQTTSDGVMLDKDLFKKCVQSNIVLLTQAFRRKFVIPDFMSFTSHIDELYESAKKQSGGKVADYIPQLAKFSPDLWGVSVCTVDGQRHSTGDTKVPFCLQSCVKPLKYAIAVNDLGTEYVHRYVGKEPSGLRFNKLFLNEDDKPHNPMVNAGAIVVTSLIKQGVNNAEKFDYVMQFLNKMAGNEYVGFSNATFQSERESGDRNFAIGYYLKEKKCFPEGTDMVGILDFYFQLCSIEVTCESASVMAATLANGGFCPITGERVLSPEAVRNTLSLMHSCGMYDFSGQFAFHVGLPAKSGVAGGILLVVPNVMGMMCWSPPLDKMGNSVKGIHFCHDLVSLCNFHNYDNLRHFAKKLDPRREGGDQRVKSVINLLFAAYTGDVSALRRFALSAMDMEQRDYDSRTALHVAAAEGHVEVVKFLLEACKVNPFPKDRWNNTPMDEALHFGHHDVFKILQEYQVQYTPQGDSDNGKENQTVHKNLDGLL

Compound | Potency
NCc1cc(=O)[nH]o1 | inactive
O=C1CCCN1CC#CCN1CCCC1 | inactive
COc1cc(C(O)CN)ccc1O (stereo unspecified) | 2240 nM (active)
CC(=O)NCCc1c[nH]c2ccccc12 | inactive

System: not listed separately
Assay: qHTS of Trypanosoma Brucei Inhibitors: LOPAC Validation (AID 624147)
Conditions: purified enzyme assay, luminescence, 45 min; series mostly up to 57.5 µM
How it was run: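 ADP (130 uM final) triggers the TbPYK reaction after compound addition; incubation is 45 min at room temperature. Kinase-Glo Plus is then added and luminescence imaged. Normalized data are fitted to concentration-effect curves.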

Compound | outcome
O=C(O)CC[N+](=O)[O-] | inactive
NC(N)=NOCCC(N)C(=O)O (stereo unspecified) | inactive
CC(Cc1ccc(O)cc1)NCC(O)c1cc(O)cc(O)c1 (stereo unspecified) | inactive
Cc1c(C(=O)c2cccc3ccccc23)c2cccc3c2n1[C@H](CN1CCOCC1)CO3 | inactive
CC(C)Oc1cccnc1N(C)C1CCN(Cc2ccccc2)CC1 | inactive
Cn1cnc(CCN)c1 | inactive
c1ccc(CCCN2CCN(CCOC(c3ccccc3)c3ccccc3)CC2)cc1 | inactive
NC(CP(=O)(O)O)C(=O)O (stereo unspecified) | inactive
NC(CCP(=O)(O)O)C(=O)O (stereo unspecified) | inactive
NCCc1c[nH]c2ccc(O)cc12 | inactive
CNCCc1ccc(O)c(O)c1 | inactive
CNCCc1c[nH]c2ccc(O)cc12 | inactive
O=C(O)Cc1cnc[nH]1 | inactive
COc1ccc2c(c[n+](C)c3c4cc5c(cc4ccc23)OCO5)c1OC | inactive
CCCN1CCO[C@@H]2c3cc(O)ccc3OC[C@H]21 | inactive
c1ccc2sc(C3(N4CCCCC4)CCCCC3)cc2c1 | inactive
C[C@@H]1O[C@H](C[N+](C)(C)C)C[C@H]1O | inactive
CC[C@@]1(O)C(=O)OCc2c1cc1n(c2=O)Cc2cc3ccccc3nc2-1 | inactive
C[C@]12CCC3C(CC[C@H]4C[C@H](O)CC[C@]34C)C1CC[C@@H]2C(=O)CO (stereo partly specified) | inactive
S=C(NC1CCCCC1)N1CCC(c2cnc[nH]2)CC1 | inactive
C[N+]1(C)C2CCC1CC(OC(=O)C(CO)c1ccccc1)C2 (stereo unspecified) | inactive
NCc1cc(=O)[nH]o1 | inactive
O=C1CCCN1CC#CCN1CCCC1 | inactive
COc1cc(C(O)CN)ccc1O (stereo unspecified) | inactive
CC(=O)NCCc1c[nH]c2ccccc12 | inactive

System: not listed separately
Assay: qHTS of Nrf2 Activators: LOPAC Validation (AID 624149)
Conditions: Nrf2/ARE reporter cell assay; series mostly up to 46.1 µM
How it was run: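 Following overnight seeding in 5% FBS OPTI-MEM, AREc32_Fluc cells receive compounds for a 24 hr incubation at 37 deg C with 5% CO2. Steady-Glo is added, and after 30 min at RT luminescence is recorded.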

Compound | outcome
CC(C)Oc1cccnc1N(C)C1CCN(Cc2ccccc2)CC1 | inactive
NC(CCP(=O)(O)O)C(=O)O (stereo unspecified) | inactive
NCCc1c[nH]c2ccc(O)cc12 | inactive
C[C@@H]1O[C@H](C[N+](C)(C)C)C[C@H]1O | inactive
C[N+]1(C)C2CCC1CC(OC(=O)C(CO)c1ccccc1)C2 (stereo unspecified) | inactive
O=C1CCCN1CC#CCN1CCCC1 | inactive

System: not listed separately
Assay: HTS Assay for Allosteric Antagonists of the Human D2 Dopamine Receptor: Hit Validation in HTRF (AID 624455); also: potency is read from the fitted curve at half-maximal effect;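 also: stable D1 dopamine receptor cell line scored for blocking the D1 response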
Conditions: Cells stably expressing D1 dopamine receptor, inhibition mode; series mostly up to 46.1 µM
How it was run: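 Validation of hits used D1 receptor stably expressed in cells with HTRF detection of response inhibition; origin screen measured calcium flux following EC80 dopamine in a force-coupled, inducible Hek293 Trex D2 cell line.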

Compound | Potency
O=C(O)CC[N+](=O)[O-] | inactive
NC(N)=NOCCC(N)C(=O)O (stereo unspecified) | inactive
NC1CCc2cc(O)c(O)cc2C1 (stereo unspecified) | 16.4 nM (active)
CC(Cc1ccc(O)cc1)NCC(O)c1cc(O)cc(O)c1 (stereo unspecified) | inactive
Cc1c(C(=O)c2cccc3ccccc23)c2cccc3c2n1[C@H](CN1CCOCC1)CO3 | inactive
CC(C)Oc1cccnc1N(C)C1CCN(Cc2ccccc2)CC1 | inactive
Cn1cnc(CCN)c1 | inactive
c1ccc(CCCN2CCN(CCOC(c3ccccc3)c3ccccc3)CC2)cc1 | inactive
NC(CP(=O)(O)O)C(=O)O (stereo unspecified) | inactive
NC(CCP(=O)(O)O)C(=O)O (stereo unspecified) | inactive
NCCc1c[nH]c2ccc(O)cc12 | inactive
CNCCc1ccc(O)c(O)c1 | 130 nM (active)
CNCCc1c[nH]c2ccc(O)cc12 | inactive
O=C(O)Cc1cnc[nH]1 | inactive
COc1ccc2c(c[n+](C)c3c4cc5c(cc4ccc23)OCO5)c1OC | inactive
CCCN1CCO[C@@H]2c3cc(O)ccc3OC[C@H]21 | inactive
c1ccc2sc(C3(N4CCCCC4)CCCCC3)cc2c1 | inactive
C[C@@H]1O[C@H](C[N+](C)(C)C)C[C@H]1O | inactive
CC[C@@]1(O)C(=O)OCc2c1cc1n(c2=O)Cc2cc3ccccc3nc2-1 | inactive
C[C@]12CCC3C(CC[C@H]4C[C@H](O)CC[C@]34C)C1CC[C@@H]2C(=O)CO (stereo partly specified) | inactive
S=C(NC1CCCCC1)N1CCC(c2cnc[nH]2)CC1 | inactive
C[N+]1(C)C2CCC1CC(OC(=O)C(CO)c1ccccc1)C2 (stereo unspecified) | inactive
NCc1cc(=O)[nH]o1 | inactive
O=C1CCCN1CC#CCN1CCCC1 | inactive
COc1cc(C(O)CN)ccc1O (stereo unspecified) | inactive
CC(=O)NCCc1c[nH]c2ccccc12 | inactive
